Screening data as filed in PubChem.
Hits are enriched below; roughly 13% of the tested compounds scored in any of these assays.
Pf growth 96h = Primary qHTS for delayed death inhibitors of the malarial parasite plastid, 96 hour incubation; 6.9% of 320,000 active; P. falciparum luciferase reporter growth, 96 h; Potency, µM (titrated, usually from 28.7 µM), for the others: top-dose activity change, negative = inhibition, hits mostly inhibitors; AID 504834, 2011; also: potency is read from the fitted curve at half-maximal effect
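Two-generation exposure (96 h) targets delayed-death phenotype. Reporter parasites carrying integrated firefly luciferase, in red cells at 2% hematocrit and 0.05% parasitemia final, kept at 37 C, 5% CO2; luminescence loss indicates inhibition.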
HCMV antiviral = qHTS Assay for inhibitors of the human cytomegalovirus (HCMV). HFF cells, HCMV-luciferase reporter, 72 h; hits give low values. activity change, negative = inhibition, % at 57.5 µM. 4.5% of 410,000 active; in the data active = activity change below about -60%; inconclusive = no clear call, values can overlap the other calls; inactive = above about -39%
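Human foreskin fibroblasts infected with luciferase-reporter HCMV at MOI 1 PFU/cell, compounds at two doses. Luciferase measured 72 h post infection; normalized to buffer-only basal and Salinomycin (10uM) controls.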
Pf growth 48h = Primary qHTS for delayed death inhibitors of the malarial parasite plastid, 48 hour incubation; P. falciparum luciferase growth in erythrocytes, 48 h; Potency, µM (top dose mostly 28.7 µM), without a hit: at the top dose activity change, negative = inhibition, most hits filed as inhibitors; 5.9% of 310,000 active; AID 504832, 2011; also: potency is read from the fitted curve at half-maximal effect
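Compounds are pin-transferred into medium, infected erythrocytes (2% hematocrit, 0.1% parasitemia final) are added, and plates sit one parasite generation at 37 C in 5% CO2. Detection reagent is then added and luminescence measured.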
HCV inhibitor = qHTS Assay for Inhibitors of Hepatitis C Virus (HCV); Huh7.5.1 HCVcc-Cre infection, luciferase reporter, 44 h; Potency, µM (doses to about 41.8 µM), for the others: top-dose activity change, negative = inhibition, usual class: inhibitors; 3.4% of 340,000 active; also: potency is read from the fitted curve at half-maximal effect
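1,000 cells/well; 4 h culture; + compound; + HCVcc-Cre (~0.5 moi); 44 h; luciferase substrate, RT 15 min; read 15 sec.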
Numbers without * were called inactive; [ ] = remark or other dose. Unless noted, calls follow the shape of the dose curve; as a rule, active = well fitted inhibition curve with a large enough effect; inconclusive = small, poorly fitted or top-dose-only effect, or another doubt; inactive = no such curve, though single readings can be large or run the other way. % is scaled to controls: 0 for no effect and ±100 for the full control effect.

CCc1ccccc1NC(=O)N[C@@H](C)C(=O)O was read as Pf growth 96h 9.3µM*, HCMV antiviral 23, Pf growth 48h 7% and HCV inhibitor 27%.
O=c1c(S(=O)(=O)c2ccccc2)cn(Cc2ccc(F)cc2)c2cc(N3CCOCC3)c(F)cc12 was read as HCMV antiviral -10.
`O=C(O)C1C2C=CC(C2)C1C(=O)NCc1cccs1` (stereo not drawn) gave Pf growth 96h 4.1µM*, HCMV antiviral -12, Pf growth 48h -1% and HCV inhibitor 2%.
`Cc1cc(C)c2oc(-c3ccc(C)c(NC(=O)/C=C/c4ccco4)c3)nc2c1` gave HCMV antiviral 64.
COc1ccc(C2C(=O)N(CCc3ccccc3)CC(=O)N2C2CCCCC2)cc1 (stereo not drawn) was read as Pf growth 96h 5.2µM*, HCMV antiviral inconclusive and HCV inhibitor -9%.
For Cc1cccc(N2CCN(CC(=O)Nc3ccc(S(=O)(=O)N4CCOCC4)cc3)CC2)c1C the results were Pf growth 96h 5%, HCMV antiviral -67*, Pf growth 48h inconclusive and HCV inhibitor 10µM*.
Screening Cc1cccc(NC(=O)C2CCCN(S(=O)(=O)c3c(C)nn(C)c3C)C2)n1 (stereo not drawn) returned Pf growth 96h 12µM*, HCMV antiviral inconclusive, Pf growth 48h -11% and HCV inhibitor inconclusive.
For COCCNc1nc2nonc2nc1N1C[C@H]2CC[C@H]1C2 the results were Pf growth 96h 10µM*, HCMV antiviral 55, Pf growth 48h 12% and HCV inhibitor 16%.
`Cc1ccc(NC(=O)C(=O)NCC(c2cccnc2)N2CCN(c3ccccc3F)CC2)cc1Cl` (stereo not drawn) gave HCMV antiviral 2.
Screening COc1ccc(NS(=O)(=O)c2cc(NC(=O)c3ccc(Cl)cc3)ccc2N2CCOCC2)cc1 returned HCMV antiviral inconclusive and HCV inhibitor 7.9µM*.
For COc1cccc(CNCCCSc2nnnn2C)c1OC the results were HCMV antiviral 15.
COc1cccc(NC(=O)c2ccc(CN3CCc4ccccc4C3)cc2)c1 was read as Pf growth 96h inconclusive, HCMV antiviral inconclusive, Pf growth 48h inconclusive and HCV inhibitor 1µM*.
For CCCCCCCNC(=O)C1(CC2CC(c3ccccc3)=NO2)CCN(C(=O)c2ccccc2)CC1 (stereo not drawn) the results were Pf growth 96h 9.3µM*, HCMV antiviral -2, Pf growth 48h 12µM* and HCV inhibitor inconclusive.
Screening CCCc1cc(=O)n2[nH]c(NCc3c(F)cccc3Cl)nc2n1 returned Pf growth 96h 12µM*, HCMV antiviral 6, Pf growth 48h 0% and HCV inhibitor 3%.
For CCOc1cccc(CNCCc2c(C)[nH]c3ccc(OC(F)(F)F)cc23)c1O the results were Pf growth 96h inconclusive, HCMV antiviral -101*, Pf growth 48h 1.9µM* and HCV inhibitor inconclusive.
N#Cc1cc2c(nc1SCC(=O)Nc1ccc(Cl)c(C(F)(F)F)c1)C1CCN2CC1 was read as HCMV antiviral -68*.
Cc1ccc(C2(c3noc(CN(C)Cc4cnn(C)c4)n3)CCCC2)cc1 was read as Pf growth 96h 12µM*, HCMV antiviral -23, Pf growth 48h 11% and HCV inhibitor inconclusive.
Screening CCCNC(=O)C[C@@H]1CC[C@H]2NC[C@H](O)COC[C@@H]2O1 returned HCMV antiviral -11.
`S=C(N/N=C/c1cccc2ccccc12)Nc1cccc(Cl)c1` gave Pf growth 96h 2.9µM*, HCMV antiviral -21, Pf growth 48h inconclusive and HCV inhibitor -27%.
`O=C(Nc1ccc(Cl)c(S(=O)(=O)N2CCOCC2)c1)c1ccc2c(c1)OCO2` gave HCMV antiviral inconclusive and HCV inhibitor 10µM*.
Screening O=C(COC(=O)c1ccc([N+](=O)[O-])o1)NC1CCCCC1 returned HCMV antiviral -12 and HCV inhibitor 2%.
`C/C(CCN1CCc2nc(-c3ccccc3)c(-c3ccccc3)cc2C1)=N\O[C@H](C)c1cn([C@H](CO)Cc2ccccc2)nn1` gave Pf growth 96h 13µM*, Pf growth 48h 9.3µM* and HCV inhibitor -11%[8.37 µM].
Screening COc1ccccc1OCC(=O)N/N=C1\CCCCc2ccccc21 returned Pf growth 96h inconclusive, HCMV antiviral inconclusive, Pf growth 48h inconclusive and HCV inhibitor -24%.
`COc1ccc(NC(=O)c2ccc3c(c2)OCO3)cc1S(=O)(=O)N1CCOCC1` gave HCMV antiviral -8 and HCV inhibitor -15%.
For O=C(Nc1ccc2nc([C@@H]3O[C@H](CO)[C@@H](O)[C@H](O)[C@H]3O)[nH]c2c1)NC(c1ccccc1)c1ccccc1 the results were HCMV antiviral 47.
Screening COC(=O)c1c(C)oc2ccc(N(C(=O)c3ccncc3)S(=O)(=O)c3cc(C)c(C)cc3C)cc12 returned HCMV antiviral -60*.
For O=C1NC(c2ccccc2)=C(c2nc3ccccc3s2)C(c2ccc(F)cc2)N1 (stereo not drawn) the results were Pf growth 96h 13µM*, HCMV antiviral -27, Pf growth 48h -52% and HCV inhibitor inconclusive.
COc1ccc(C2C(=O)N(C3CCCCCC3)CC(=O)N2Cc2ccc(C)cc2)cc1 (stereo not drawn) was read as HCMV antiviral -11.
Screening O=C(c1cccc(C(F)(F)F)c1)C1CCCN(C(=O)c2cc(C3CC3)[nH]n2)C1 (stereo not drawn) returned Pf growth 96h 58%, HCMV antiviral -67*, Pf growth 48h inconclusive and HCV inhibitor inconclusive.
Screening COc1cc(-c2nnc(SCC(=O)N(Cc3ccccc3)C(C)(C)C)o2)cc(OC)c1OC returned Pf growth 96h 3.7µM*, HCMV antiviral -9, Pf growth 48h 10µM* and HCV inhibitor inconclusive.
Screening CC(C)(C)NC(=O)C1CCN(c2nc3ccccc3nc2C(F)(F)F)CC1 returned HCMV antiviral -5.
Screening COc1ccc(C(=O)C2CCCN(Cc3cc(C)c(O)c(C)c3)C2)c(OC)c1 (stereo not drawn) returned Pf growth 96h inconclusive, HCMV antiviral 10, Pf growth 48h inconclusive and HCV inhibitor inconclusive.
Cc1ccc(NC(=O)CN2C(=O)S/C(=C\c3ccccn3)C2=O)cc1C was read as Pf growth 96h 10µM*, HCMV antiviral 18, Pf growth 48h -13% and HCV inhibitor 5%.
